Molecules are shown by their SMILES. Several values for one entry are separate records, joined by “and”; a condition that tells them apart may be missing. Equal values may be shown once. Results filed as inconclusive are left out. Unmarked numbers belong to inactive results. Activity calls are given as the source filed them. Calls come from the whole dose curve; as a rule, active = well fitted cell-killing curve with a large enough effect; inconclusive = small, poorly fitted or top-dose-only effect, or effect the other way; inactive = no such curve, though single readings can be large or run the other way.

Here are results for 40 molecules from PubChem BioAssay (NCATS).
Potency is the fitted concentration of half-maximal effect.

This test is described as follows: Viability qHTS for spleen associated tyrosine kinase inhibitor (SYKi) drug resistant MV4-11 cells (AID 1963824). Note: nearly all actives have a fitted effect of over 35% in size. Conditions: SYKi-resistant MV4-11 viability, CellTiter-Glo, 72 h; series mostly up to 45 µM; viability, % of control: at the top concentration. From the text:
Department of Medicine, Hematology/Oncology
University Hospital Frankfurt, Germany.
Trials have shown promising clinical activity of the selective SYK inhibitor entospletinib in patients with high expressing HOXA9/MEIS1 acute leukemias. As the development of resistance mechanisms is a common problem in the use of targeted drugs, we performed a chemical library screen to identify drug sensitivities in SYK inhibitor resistant AML cells. […] Glucocorticoids are potent immunosuppressants which work in part by inhibiting the transcription of cytokine genes.
Described herein is a viability screen to look for activity in the SYK inhibitor drug resistant cell line against four NCATS compound libraries (MIPE 5.0, NPC, NPACT, and Kinase) totaling 11372 compounds. Active hits were reacquired for confirmation and further secondary assay testing.
SEQUENCE No. (e.g., 1, 2, 3, etc.); […] (e.g., Cells, Incubation, Reagent, etc.); VALUE; DESCRIPTION.
1; Media; 2uL; white, solid-bottom Corning assay plate.
2; Compounds; 23nL; Echo acoustic dispenser.
3; Cell; 5uL; 500 cells per well.
4: Incubation; 72hr; 37 C, 5% CO2, 95% humidity.
5; Reagent; 3uL; CellTiter-Glo reagent (Promega).
6; Incubation; 10min; room temperature.
7; Detection; Luminescence; ViewLux plate reader (PerkinElmer).
NOTES (numbers refer to Sequence numbers above
1. Quantitative high-throughput screening (qHTS) of small molecule compounds was conducted on drug resistant SYKi MV4-11 cell line.
2. Twenty-three nanoliter of small molecule compounds were added to each assay plates using the Echo acoustic dispenser (Beckman Coulter).
3. Cells were seeded into the assay plates at a final density of 500 cells in 5uL of media per well using the Multidrop Combi dispenser.
4. Plates were covered with stainless steel gasketed lids and incubated for 72 hours at standard cell culture conditions.
5. Viability was assessed by adding 3uL of CellTiter-Glo detection reagent (Promega).
6. Plates were covered with gasket lids and incubated for 10 minutes at room temperature.
7. Luminescence was measured on a ViewLux plate reader (PerkinElmer).
Background: qHTS replaces the single test concentration by a dilution series.
For the molecule `CCN(CC)C(=O)C1CN2CCc3cc(OC)c(OC)cc3C2CC1OC(C)=O` (stereo not given), the “viability, % of control” value was 92.3%.
For `C=C[C@H]1C(O[C@@H]2O[C@H](CO)[C@@H](O)[C@H](O)[C@H]2O)OC=C2C(=O)N3CCc4c([nH]c5ccccc45)[C@H]3C[C@H]21` (stereo not given in full), the “viability, % of control” value was 92.1% [at 17.3 µM].
Consider `Nc1ncnc2c1c(-c1cccc(OCc3ccccc3)c1)cn2C1CC(CN2CCCC2)C1` (stereo not given), for which the Potency is 1.3 µM (active).
Regarding `CNC(=O)c1ccc2c(c1)CCO[C@H]2CCN1CCN(c2ccc(C(N)=O)cc2)CC1`, the “viability, % of control” value was 61.1%.
On to `CCCCCCOc1cc2c(cc1N(C)c1ncc(C(=O)O)cn1)C(C)(C)CCC2(C)C`, for which the Potency was 6.51 µM (active).
For `CN1CC[C@H](c2c(O)cc(O)c3c(=O)cc(-c4ccccc4Cl)oc23)[C@H](O)C1`, the Potency was 0.299 µM (active).
On the same count and under the same terms, as for `COC(=N)c1nc2ccc3ncnc(Nc4ccc(F)cc4Br)c3c2s1`, the figure is 0.82 µM (active).
As for `CCNC(=O)C1CC(F)(c2ccc(CN3CCCC3)c(F)c2)C1` (stereo not given), the “viability, % of control” value is 88.7%.
Still for that read-out and setting: under `CCn1ccnc1CC1COc2ccccc2O1` (stereo not given) stands 69.6%; under `C[C@]12CCC(=O)C=C1CC[C@@H]1[C@@H]2C(=O)C[C@@]2(C)[C@H]1CC[C@]2(O)C(=O)CO`, 85.4%.
On to `CNC(=O)c1ccc(-c2cnc3ncc(Cc4ccc5ncccc5c4)n3n2)cc1F`, for which the Potency is 2.06 µM (active).
Take `CCC(=O)Nc1ccc(O)cc1`: the “viability, % of control” value was 105%.
Same read-out and setting: as for `CC(=O)Oc1c(C)c(C)c2c(c1C)CC[C@@](C)(CCC[C@H](C)CCC[C@H](C)CCCC(C)C)O2`, the figure is 105%.
On to `CO[C@H]1/C=C/O[C@@]2(C)Oc3c(C)c(O)c4c(O)c(c5c(nc6cc(C)ccn65)c4c3C2=O)NC(=O)/C(C)=C\C=C\[C@H](C)[C@H](O)[C@@H](C)[C@@H](O)[C@@H](C)[C@H](OC(C)=O)[C@@H]1C`, for which the Potency was 14.8 µM (active).
The same measure, in the same setting: as for `Cc1c[nH]c(/C=C2\C(=O)Nc3ccccc32)c1CCC(=O)O`, the figure is 1.16 µM (active) and 1.32 µM (active); as for `CC1CCCCN1CCCOC(=O)c1ccc(OC2CCCCC2)cc1` (stereo not given), 13.3 µM (active).
Turning to `CC1(C(=O)O)CCCC2(C)C3CCC4CC3(CCC12)CC4C(=O)O` (stereo not given), the “viability, % of control” value is 96%.
Consider `O=C1CCc2cc(S(=O)(=O)Nc3cccc(Cl)c3)ccc2N1`, for which the Potency is 16.4 µM (active).
As for `CN1CCN(c2nc(-c3ccc(C(=O)NC4(C(=O)NCC#N)CCCCC4)cc3)cs2)CC1`, the “viability, % of control” value is 87.2%.
As to `O=C(O)c1ccccc1C(=O)Nc1ccc(-c2ccccc2)cc1`, the Potency entry is “inactive”.
The same measure, in the same setting: as for `O=C(/C=C/c1ccc(CN(CCO)CCc2c[nH]c3ccccc23)cc1)NO`, the figure is 0.059 µM (active); as for `CNC(=O)c1ccc(Nc2ncc(C(F)(F)F)c(NCc3nccnc3N(C)S(C)(=O)=O)n2)cc1`, 291 nM (active) and 525 nM (active).
For `O=C(NC[C@H](O)CN1CCc2ccccc2C1)c1ccnc(NC2CCC2)c1`, the Potency is 6.61 µM (active).
On the same count and under the same terms, as for `CCCSc1nc(NC2CC2c2ccc(F)c(F)c2)c2nnn(C3CC(OCCO)C(O)C3O)c2n1` (stereo not given), the figure is 20.6 µM (active); as for `Cc1noc(C)c1-c1cc(O)cc(C(O)c2ccccc2)c1` (stereo not given), 1.46 µM (active).
Same read-out and setting: under `Cc1n[nH]c(C)c1Cc1sc2c(c1C(=O)N1C[C@H](O)CO1)c(=O)n(C)c(=O)n2CC(C)C` stands “inactive”.
The same measure, in the same setting: under `CN(C)[C@@H]1C(=O)C(C(N)=O)=C(O)[C@@]2(O)C(=O)C3=C(O)c4c(O)ccc(Cl)c4[C@@H](O)[C@H]3C[C@@H]12` stands 8.41 µM (active); under `CC1=C[C@@H]2[C@@H]([C@@H](O)C[C@@]3(C)[C@H]2C[C@@H](C)[C@]3(O)C(=O)CO)[C@@]2(C)Cc3cnn(-c4ccccc4)c3C=C12`, 1.03 µM (active).
Regarding `C=C1C2(C)CC3C4(C)C=CC(=O)OC(C)(C)C4CCC3(C)C1(C(=O)OC)C(=O)C(C)(O)C2=O` (stereo not given), the Potency is 0.224 µM (active).
On the same count and under the same terms, as for `Nc1nc2c(ncn2COC(CO)CO)c(=O)[nH]1`, the entry is “inactive”.
With `C[C@@H]1O[C@@H](O[C@@H]2[C@@H](O)[C@@H](O)[C@H](O[C@@H]3[C@@H](O)[C@@H](O[C@]4(CO)O[C@H](CO)[C@@H](O)[C@@H]4OC(=O)/C=C/c4ccc(O)cc4)O[C@H](CO)[C@H]3OC(=O)/C=C/c3ccc(O)cc3)O[C@H]2C)[C@H](O)[C@H](O)[C@H]1O`, the viability, % of control was 117% [at 9.25 µM].
For the molecule `COC(=O)C1C(c2ccc(O)cc2)C(C(=O)OC)C1c1ccc(O)cc1` (stereo not given), the Potency is 10.1 µM (active).
On the same count and under the same terms, as for `Cc1[nH]c(/C=C2\C(=O)Nc3ccc(F)cc32)c(C)c1C(=O)NCCN1CCCC1`, the figure is 73.1 nM (active) and 32.3 nM (active); as for `C/C=C/C1=CC2=C(CO1)C(=O)C(C)(OC(=O)c1c(C)cc(O)cc1OC)C(O)C2` (stereo not given), 5.08 µM (active).
For `CN(C)CCn1cc(S(=O)(=O)c2cccc(F)c2)c2cccnc21`, the “viability, % of control” value was 68.5%.
Consider `C=C1C[C@]23C[C@H]1CC[C@H]2[C@@]1(C)CCC[C@@]2(C)C(=O)O[C@@H]([C@@H]3O)[C@@H]12`, for which the Potency was 1.43 µM (active).
Turning to `CN1CCCC(n2nc(Cc3ccc(Cl)cc3)c3ccccc3c2=O)CC1` (stereo not given), the Potency is 26.6 µM (active).
As to `Cc1cc(Cn2cnc3c2CC(C(=O)O)N(C(=O)C(c2ccccc2)c2ccccc2)C3)ccc1N(C)C` (stereo not given), the “viability, % of control” value is 95.7%.
As for `COc1ccc(F)cc1-c1cc(NC(=O)[C@@H]2CCCNC2)ncc1Cl`, the Potency is 0.103 µM (active).
For the molecule `CC1(C)CCCC2(C)C=C(C(=O)O)C(O)CC12` (stereo not given), the “viability, % of control” value was 47.1%.
